Data published in PubChem BioAssay AID1159580 (chemical genetic matrix, 2015).
Hit rate of the full screen: of about 5,500 compounds, about 2,000 (36%) were called active. Another 18% or so got no clear call; they are omitted. Cut-off read from the data, not from the text of the source: active = normalized growth mostly below about 0.91 (no sharp cut-off); inconclusive = no clear call, values can overlap the other calls; inactive = mostly above about 0.92. Some of the results follow.

Assay: chemical genetic growth profiling, strain panel (AID 1159580);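 note: tested at 20 µM; growth read once vehicle control cultures reached saturation at 30 °C; 1 = growth at the plate median or of vehicle wells; lower values mean less growth of the strain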
Conditions: growth OD

Measured: normalized growth

O=c1cc(-c2cc(O)c(O)c(O)c2)oc2cc(O)cc(O)c12
active: S. cerevisiae deletion strains, locus YNL209W, strain ssb2, hits give low values 0.875
inactive: S. cerevisiae deletion strains, locus YJR075W, strain HOC1, hits give low values 1.02 | S. cerevisiae deletion strains, locus YKL009W, strain mrt4, hits give low values 0.99 | S. cerevisiae deletion strains, locus YKL068W, hits give low values 0.962 | S. cerevisiae deletion strains, locus YKL085W, strain MDH1 (second series), hits give low values 0.996 | S. cerevisiae deletion strains, locus YKL085W, strain MDH1, hits give low values 0.996 | S. cerevisiae deletion strains, locus YKL160W, strain elf1, hits give low values 0.934 | S. cerevisiae deletion strains, locus YKL190W, strain CNB1, hits give low values 0.992 | S. cerevisiae deletion strains, locus YKR001C, strain vps1, hits give low values 0.986 | S. cerevisiae deletion strains, locus YKR026C, strain gcn3, hits give low values 1.01 | S. cerevisiae deletion strains, locus YKR091W, strain srl3, hits give low values 1.01 | S. cerevisiae deletion strains, locus YLL001W, strain dnm1, hits give low values 0.961 | S. cerevisiae deletion strains, locus YLL026W, hits give low values 1.01 | S. cerevisiae deletion strains, locus YLL041C, strain sdh2, hits give low values 1 | S. cerevisiae deletion strains, locus YLR027C, strain aat2, hits give low values 0.974 | S. cerevisiae deletion strains, locus YLR039C, strain RIC1, hits give low values 0.966 | S. cerevisiae deletion strains, locus YLR058C, strain SHM2, hits give low values 0.999 | S. cerevisiae deletion strains, locus YLR102C, strain apc9, hits give low values 0.995 | S. cerevisiae deletion strains, locus YLR113W, strain HOG1, hits give low values 0.998 | S. cerevisiae deletion strains, locus YLR221C, strain rsa3, hits give low values 0.928 | S. cerevisiae deletion strains, locus YLR258W, strain gsy2, hits give low values 0.967 | S. cerevisiae deletion strains, locus YLR262C, strain YPT6 (second series), hits give low values 0.905 | S. cerevisiae deletion strains, locus YLR262C, strain YPT6, hits give low values 1.05 | S. cerevisiae deletion strains, locus YLR268W, strain sec22, hits give low values 0.976 | S. cerevisiae deletion strains, locus YLR320W, strain mms22, hits give low values 0.897 | S. cerevisiae deletion strains, locus YLR330W, strain CHS5, hits give low values 0.994 | S. cerevisiae deletion strains, locus YLR342W, strain FKS1 (second series), hits give low values 0.986 | S. cerevisiae deletion strains, locus YLR342W, strain FKS1, hits give low values 0.964 | S. cerevisiae deletion strains, locus YLR357W, strain rsc2, hits give low values 0.856 | S. cerevisiae deletion strains, locus YLR370C, strain arc18, hits give low values 0.924 | S. cerevisiae deletion strains, locus YLR371W, strain rom2, hits give low values 0.985 | S. cerevisiae deletion strains, locus YLR384C, strain iki3, hits give low values 0.993 | S. cerevisiae deletion strains, locus YLR418C, strain cdc73, hits give low values 1.02 | S. cerevisiae deletion strains, locus YML016C, strain PPZ1, hits give low values 0.994 | S. cerevisiae deletion strains, locus YML032C, strain rad52, hits give low values 0.999 | S. cerevisiae deletion strains, locus YML120C, strain ndi1, hits give low values 0.948 | S. cerevisiae deletion strains, locus YML124C, strain tub3, hits give low values 0.998 | S. cerevisiae deletion strains, locus YMR058W, strain fet3, hits give low values 0.941 | S. cerevisiae deletion strains, locus YMR078C, strain ctf18, hits give low values 0.998 | S. cerevisiae deletion strains, locus YMR125W, strain sto1, hits give low values 1.03 | S. cerevisiae deletion strains, locus YMR129W, hits give low values 1.01 | S. cerevisiae deletion strains, locus YMR205C, strain PFK2, hits give low values 0.961 | S. cerevisiae deletion strains, locus YMR223W, strain ubp8, hits give low values 0.964 | S. cerevisiae deletion strains, locus YMR231W, strain pep5, hits give low values 1 | S. cerevisiae deletion strains, locus YMR263W, strain SAP30, hits give low values 0.999 | S. cerevisiae deletion strains, locus YMR307W, strain GAS1, hits give low values 1.09 | S. cerevisiae deletion strains, locus YNL067W, strain RPL9B, hits give low values 1.01 | S. cerevisiae deletion strains, locus YNL071W, strain lat1, hits give low values 0.979 | S. cerevisiae deletion strains, locus YNL128W, strain TEP1, hits give low values 0.953 | S. cerevisiae deletion strains, locus YNL183C, strain NPR1, hits give low values 0.966 | S. cerevisiae deletion strains, locus YNL233W, strain BNI4, hits give low values 1.01 | S. cerevisiae deletion strains, locus YNL248C, strain rpa49, hits give low values 1.02 | S. cerevisiae deletion strains, locus YNL250W, strain rad50, hits give low values 0.966 | S. cerevisiae deletion strains, locus YNL271C, strain bni1, hits give low values 0.978 | S. cerevisiae deletion strains, locus YNL298W, strain CLA4, hits give low values 0.985 | S. cerevisiae deletion strains, locus YNL307C, strain MCK1, hits give low values 1.01 | S. cerevisiae deletion strains, locus YNL322C, strain KRE1 (second series), hits give low values 0.991 | S. cerevisiae deletion strains, locus YNR049C, strain mso1, hits give low values 1.01 | S. cerevisiae deletion strains, locus YNR052C, strain pop2, hits give low values 0.999 | S. cerevisiae deletion strains, locus YOL006C, strain TOP1, hits give low values 1.08 | S. cerevisiae deletion strains, locus YOL012C, strain htz1 0.547 | S. cerevisiae deletion strains, locus YOL147C, strain pex11, hits give low values 1.01 | S. cerevisiae deletion strains, locus YOR001W, strain rrp6, hits give low values 0.987 | S. cerevisiae deletion strains, locus YOR061W, strain CKA2, hits give low values 0.997 | S. cerevisiae deletion strains, locus YOR069W, strain VPS5, hits give low values 1 | S. cerevisiae deletion strains, locus YOR070C, strain gyp1, hits give low values 0.962 | S. cerevisiae deletion strains, locus YOR080W, strain dia2, hits give low values 0.993 | S. cerevisiae deletion strains, locus YOR083W, strain WHI5, hits give low values 0.916 | S. cerevisiae deletion strains, locus YOR106W, strain vam3, hits give low values 0.926 | S. cerevisiae deletion strains, locus YOR136W, strain idh2, hits give low values 0.995 | S. cerevisiae deletion strains, locus YOR144C, strain elg1, hits give low values 1.01 | S. cerevisiae deletion strains, locus YOR184W, strain ser1, hits give low values 1.01 | S. cerevisiae deletion strains, locus YOR231W, strain MKK1, hits give low values 1.04 | S. cerevisiae deletion strains, locus YOR265W, strain rbl2, hits give low values 0.99 | S. cerevisiae deletion strains, locus YOR270C, strain vph1, hits give low values 0.888 | S. cerevisiae deletion strains, locus YOR290C, strain snf2, hits give low values 0.942 | S. cerevisiae deletion strains, locus YOR316C, strain cot1, hits give low values 0.987 | S. cerevisiae deletion strains, locus YPL051W, strain arl3, hits give low values 0.931 | S. cerevisiae deletion strains, locus YPL055C, strain LGE1, hits give low values 1.03 | S. cerevisiae deletion strains, locus YPL078C, strain atp4, hits give low values 0.98 | S. cerevisiae deletion strains, locus YPL106C, strain sse1, hits give low values 0.929 | S. cerevisiae deletion strains, locus YPL240C, strain hsp82, hits give low values 1.01 | S. cerevisiae deletion strains, locus YPL256C, strain CLN2, hits give low values 1.06 | S. cerevisiae deletion strains, locus YPR119W, strain clb2, hits give low values 1.01 | S. cerevisiae deletion strains, locus YPR141C, strain kar3, hits give low values 0.971 | S. cerevisiae deletion strains, locus YPR163C, strain tif3, hits give low values 0.988 | S. cerevisiae deletion strains, locus YPR167C, strain met16, hits give low values 1.01 | S. cerevisiae deletion strains, strain wtn01, hits give low values 1 | S. cerevisiae strains, strain wild type, hits give low values 0.996
